High-throughput results deposited in PubChem BioAssay by National Center for Advancing Translational Sciences (NCATS).
A selection: hits, their analogues and other compounds. The true share with any hit is near 7%.
D3 ag: activates the human D3 dopamine receptor; AID 652048; D3R DiscoveRx beta-arrestin cells, luminescence, 90 min; 0.58% of 410,000 active; max activation, %; in the data active = max activation above about 30%; also: 0% is about no effect
Target sequence (P35462 whole entry, looked up): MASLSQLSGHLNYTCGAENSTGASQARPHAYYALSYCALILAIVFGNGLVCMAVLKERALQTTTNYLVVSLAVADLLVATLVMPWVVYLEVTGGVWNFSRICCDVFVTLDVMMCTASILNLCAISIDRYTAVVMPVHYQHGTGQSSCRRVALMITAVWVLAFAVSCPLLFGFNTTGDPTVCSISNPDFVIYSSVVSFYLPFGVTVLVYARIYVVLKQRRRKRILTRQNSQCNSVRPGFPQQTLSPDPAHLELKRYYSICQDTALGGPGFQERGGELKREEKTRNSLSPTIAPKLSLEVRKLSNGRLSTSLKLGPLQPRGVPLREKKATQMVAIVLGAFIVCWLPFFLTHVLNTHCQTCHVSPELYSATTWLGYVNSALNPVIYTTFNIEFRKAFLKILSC
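Cells at 1500/well, incubated overnight, then treated with pinned compounds (dopamine as control) for 90 min at 37 degrees C. DiscoveRx reagent added for 30 - 60 minutes at room temperature; luminescence read.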
IL1B secr inh: inhibitors of inflammasome signaling (IL-1 beta secretion); 4.7% of 360,000 active; THP-1 LPS/ATP IL-1B secretion, AlphaLISA, 16 h; active compounds read low; activity change, % at 57.5 µM; AID 743279; in the data active = activity change below about -50%; inconclusive = mostly about -30% to -49%; also: % is scaled to controls: 0 for no effect and ±100 for the full control effect
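THP-1 cells pretreated 1 hr with compounds (up to 57.5 uM final), then stimulated with LPS (250 ng/mL final) plus ATP (1.25 mM final); secreted IL-1B measured by AlphaLISA after 16 hr, decreased signal indicating inhibition.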
ATXN viability: reduces viability in counter-screen for ATXN expression inhibitors | S2 cells (HEK-293 line with an ATXN2-luciferase reporter) viability, CellTiter-Fluor protease fluorescence, 24 h | Potency, µM (top dose mostly 56.7 µM), most hits filed as cytotoxic | 0.49% of 400,000 active; also: potency is read from the fitted curve at half-maximal effect; nearly all actives have a fitted effect of over 40% in size
ATXN2 expr inh: inhibitors of ATXN2 expression. AID 1745845. HEK-293 ATXN2-luciferase reporter, luminescence, 24 h. 0.72% of 360,000 active. Potency, µM (series often up to 57 µM), for inactives: at the highest dose activity change, negative = inhibition, most hits filed as inhibitors; also: potency is read from the fitted curve at half-maximal effect; % is scaled to controls: 0 for no effect and ±100 for the full control effect; nearly all actives have a fitted effect of over 55% in size
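ATXN2-luciferase reporter cells (luciferase flanked by upstream and downstream ATXN2 gene portions) were treated 24 h at 37 °C with compounds at up to 57 uM. SteadyGlo luminescence gave expression; GF-AFC fluorescence gave viability.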
DRD3 antagonist: D3 dopamine receptor (human) antagonism; P35462; D3R cells, DiscoveRx beta-arrestin luminescence, antagonist mode; active compounds read low; 2.5% of 360,000 active; max response, negative = inhibition, %; in the data active = max response below about -50%; inconclusive = no clear call, values can overlap the other calls; also: % is scaled to controls: 0 for no effect and ±100 for the full control effect
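Cells expressing the human receptor were seeded at 1500 cells/well, incubated overnight at 37 degrees C in 5% CO2, then exposed to library compounds with dopamine controls for 90 minutes at 37 degrees C before luminescent detection.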
Integrin act MD: activates integrin-mediated alleviation for muscular dystrophy | Potency, µM (doses to about 38.3 µM), inactives show at the highest dose activation, most hits filed as activators | alpha7betagal myoblasts, beta-gal FDG fluorescence, 48 h | 0.064% of 350,000 active;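 also: potency is read from the fitted curve at half-maximal effect; 100% = response of the positive control SU9516; nearly all actives have a fitted effect of over 60% in size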
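alpha7betagal+/- myoblasts (passage 13, 250/well) treated 48 h at 37C with compounds at 1:260 dilution of DMSO stock. Lysed, then beta-galactosidase activity read as FDG fluorescence (ex 480/em 540) after 30 min, with pre-read for autofluorescence.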
An asterisk follows results filed as active; i = inactive; u = inconclusive; x = no result given; [ ] = remark or other dose. Unless noted, calls follow the shape of the dose curve; as a rule, active = well fitted curve in the direction sought with a large enough effect; inconclusive = small, poorly fitted or top-dose-only effect, or another doubt; inactive = no such curve, though single readings can be large; an effect the other way counts as inactive or inconclusive.

SMILES	D3 ag	IL1B secr inh	ATXN viability	ATXN2 expr inh	DRD3 antagonist	Integrin act MD
CCc1nc2c(OCc3ccc(F)c(F)c3)cccn2c1N(C)C(=O)c1ccc(OC)cc1	-3.2	-6.4	i	-14.5%	-19.3	x
COc1cc(SC)ccc1C(=O)N1CCN(c2ccccc2)CC1	6.2	-80.4*	i	2.1%[11.3 µM]	16.7	24.7%
O=C(NCc1ccc(F)cc1F)[C@@H]1CCCN1C(=O)[C@@H]1CCCN1C(=O)c1ccccc1	7.2	-94.7*	u	-3.4%	6.6	x
CCSc1ccc2c(c1)N(CCCN1CCN(C)CC1)c1ccccc1S2	-84.5	-57.5*	i	0.6%	-86.8*	x
COc1ccccc1N=CC=C1OC(C)(C)C(C)(C)O1	1.0	-75.2*	i	-7.3%	0.0	40.2%
O=C(CN1C(=O)S/C(=C\c2ccc(O)cc2)C1=O)c1ccccc1	-3.3	-77.0*	u	-17.0%	-19.0	-5.6%
O=C(CC1C(=O)NCCN1Cc1cccc(F)c1)NC1CCC1 (stereo not given)	8.3	-61.0*	i	4.4%	1.0	16.9%
CCOC(=O)c1c(C)oc2c1c(C=NCCO)c(O)c1ccccc12	1.2	-111.5*	x	-7.5%	-21.9	-21.6%
COc1cccc(CNC(=O)CNS(=O)(=O)c2ccc(Br)s2)c1	-14.7	-52.5*	i	7.1%	14.1	7.4%
COc1ccc(OC)c(CN2CCC(Cc3ccccc3)CC2)c1	-19.3	-7.1	i	-23.8%	u	-45.5%
COc1ccc(CN2C3CCC2CC(NC(=O)c2cc(OC)c(OC)c(OC)c2)C3)cc1 (stereo not given)	-25.4	-19.1	i	u	-66.4*	-2.8%
NCCNC(=O)Cn1c(=O)c2c3c(sc2n(Cc2ccccc2)c1=O)CCCC3	-1.6	-77.6*	u	-20.1%	u	13.6%
CC1CCCC(C)N1c1nnc(NC(=O)Cn2c(=O)oc3ccccc32)s1 (stereo not given)	0.7	11.4	i	-4.6%	2.7	7.9%
CN(CCc1ccccn1)S(=O)(=O)c1ccc(F)cc1	-2.4	15.3	i	-3.7%	50.6	7.8%
CCOC(=O)C1(CCc2ccccc2)CCN(Cc2ccc(C(=O)OC)cc2)CC1	-20.0	0.0	i	-35.6%	-69.5*	-45.7%
Cc1n(Cc2ccccc2)c2ccccc2[n+]1Cc1ccccc1	-7.2	-72.5*	i	u	-9.2	-40.0%
O=C(O)c1ccc(N=NNc2cccc([N+](=O)[O-])c2)cc1	-7.7	-1.8	i	35.5%	-21.6	2.6%
Cn1c(O)c(C2=c3ccccc3=NC2=O)sc1=Nc1ccc(Cl)cc1	-1.3	16.3	u	-16.1%	-63.0*	-40.1%
O=C1[C@H]2[C@@H](/C=C/c3ccccc3)N3C(=O)CN(CCO)C(=O)[C@@]3(Cc3ccccc3)[C@H]2C(=O)N1c1ccccc1	-39.6	7.4	i	-11.8%	-1.4	-4.3%
COCCCn1c(=N)c(C(=O)NCc2cccnc2)cc2c(=O)n3cccc(C)c3nc21	-0.2	x	x	x	x	x
O=Cc1cc(N=Nc2ccccc2Cl)ccc1O	-26.3	143.1	33.6µM*	-32.4%	u	0.0%
Cc1ccc(-c2cnc3ccccc3n2)cc1C	-4.9	23.1	i	x	11.5	9.2%
CC1(Oc2cccc(F)c2)CCN(Cc2ccc(-c3ccccc3)o2)C1 (stereo not given)	-19.2	0.0	i	10.6%	u	x
O=C(NCc1ccccc1F)C1CCCN1S(=O)(=O)c1ccc(Cl)cc1 (stereo not given)	-10.6	22.9	i	32.2%	-9.8	0.0%
COC(=O)C1=C(C)NC(=O)CC1c1cc2c(cc1Br)OCO2 (stereo not given)	3.3	21.3	i	4.4%	u	-0.3%
SMILES	D3 ag	IL1B secr inh	ATXN viability	ATXN2 expr inh	DRD3 antagonist	Integrin act MD
Cc1ccc(CN2CCSc3ccc(C(=O)N4CCN(c5ncccn5)CC4)cc32)cc1	19.3	-62.4*	i	-10.3%	17.7	10.2%
CCCCNC(=S)NCCN1CCCCC1	-3.3	-18.9	i	-38.4%	-72.1*	-18.9%
COC(=O)CN1C(=O)C(C)(C)Oc2ccc(C(=O)Nc3ccccc3F)cc21	-4.1	-66.3*	i	9.2%	-2.3	16.5%
O=C1Nc2cc(C(=O)NCCCN3CCCC3)ccc2S/C1=C/c1cccc(Cl)c1	-2.4	-4.0	u	x	-59.5*	-60.3%
C/C(=N\NC(=O)c1cc(C2CC2)nc2ccccc12)c1ccc(O)cc1O	4.9	147.1	u	2.51µM*	19.0	-8.4%
COCCNC(=O)c1cc(-c2ccccc2)n(Cc2cc(C)no2)n1	0.5	-13.4	i	-0.4%	6.2	15.8%
OC(COc1ccc(Cl)cc1)CN1CCN(c2ccccn2)CC1 (stereo not given)	11.8	-7.6	u	-29.0%	-7.8	-9.2%
Cc1ccnc(Nc2nc(-c3ccc(O)cc3)cs2)c1	3.6	-21.4	i	47.2%	14.8	7.8%
CC(C(=O)Nc1ccccc1Br)c1ccc([N+](=O)[O-])cc1 (stereo not given)	-0.9	-8.8	i	x	-5.8	10.0%
CC1(C(=O)NS(=O)(=O)Cc2cccc(Cl)c2)CCN1C(=O)c1cccc(F)c1 (stereo not given)	-8.9	0.0	i	-7.4%	0.0	x
Cc1[nH]c(=O)[nH]c(=O)c1/C=N/NC(=O)CCNC(=O)OC(C)(C)C	-4.1	-60.2*	i	5.6%	-5.0	u
COc1cccc(=O)c2c(C)n(CC(=O)c3ccccc3)c(C)c12	-5.6	-21.4	i	-10.1%[11.3 µM]	-16.3	u
Cc1ccc(Sc2ncnc3onc(C)c23)cc1	0.4	-15.8	i	11.0%	-15.2	22.6%
CCCN(CC(=O)Nc1cc(Cl)ccc1Cl)C(=O)/C=C/c1ccco1	-1.7	-2.1	i	3.6%	10.9	-11.9%
CCc1nnc(NC(=O)c2ccc(S(=O)(=O)N(CCOC)CCOC)cc2)o1	-6.1	17.1	i	-12.1%	u	16.7%
CCOc1ccc(NC(=O)Cn2c(=O)n(Cc3ccc(C(=O)NCc4ccc5c(c4)OCO5)cc3)c(=O)c3ccccc32)cc1	1.6	x	i	10.4%	x	x
COC(=O)C[C@H]1c2cc(F)cc(F)c2S(=O)(=O)N1C1CCN(Cc2ccccc2)CC1	-66.5	-1.1	i	0.9%	-68.7*	-0.2%
O=[N+]([O-])c1ccccc1OCCN1CCCC1	-12.6	-29.6	i	6.5%	-61.2*	2.6%
Cc1ccc(S(=O)(=O)/N=C2\C=C(NS(=O)(=O)c3ccccc3)C(=O)c3ccccc32)c(C)c1	-23.3	15.6	i	-4.0%	u	12.3%
Cc1cc(C)c(C(O)c2ncc(-c3cccc4ccccc34)[nH]2)c(C)c1 (stereo not given)	-1.6	0.0	i	u	u	x
CC(/C=C/c1ccccc1)=N/NC(=O)c1cccc(Br)c1	-6.9	-29.0	i	-39.2%[11.3 µM]	-52.9*	-44.9%
CCCCN(C)CCn1c(=S)[nH]c2ccc(N3CCOCC3)cc2c1=O	-2.7	19.9	i	2.2%	-65.6*	23.0%[7.66 µM]
Nc1cc(Cl)ccc1C(=O)OCC(=O)NCc1cccs1	0.5	-84.6*	u	x	0.2	-18.7%
